USP28 block – blocks human USP28 ubiquitin-rhodamine cleavage; 47,000 compounds, 3% hits; inhibition, % at 25 µM; purified USP28, Ub-rhodamine cleavage fluorescence, 30 min
USP30 block – blocks human USP30 ubiquitin-rhodamine cleavage; Q70CQ3; purified USP30, Ub-rhodamine cleavage fluorescence; inhibition, % at 25 µM; 47,000 compounds, 5.3% hits; AID 1645860
Target sequence (Q70CQ3 whole entry, looked up): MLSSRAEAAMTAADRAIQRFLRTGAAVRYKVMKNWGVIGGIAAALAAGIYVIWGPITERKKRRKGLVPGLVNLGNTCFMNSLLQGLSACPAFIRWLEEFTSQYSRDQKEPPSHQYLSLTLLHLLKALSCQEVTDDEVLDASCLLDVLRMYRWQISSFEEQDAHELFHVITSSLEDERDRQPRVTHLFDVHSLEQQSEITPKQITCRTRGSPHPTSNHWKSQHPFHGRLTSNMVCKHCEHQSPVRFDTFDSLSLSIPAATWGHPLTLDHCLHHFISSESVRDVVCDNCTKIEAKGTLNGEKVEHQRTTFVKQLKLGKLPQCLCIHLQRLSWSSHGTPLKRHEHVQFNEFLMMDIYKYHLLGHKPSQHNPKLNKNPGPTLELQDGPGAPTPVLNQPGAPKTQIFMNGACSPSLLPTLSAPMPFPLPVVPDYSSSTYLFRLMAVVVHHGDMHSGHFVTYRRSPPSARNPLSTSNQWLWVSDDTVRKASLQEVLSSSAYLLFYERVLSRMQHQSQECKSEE
USP10 inh – inhibitors of human USP10 deubiquitinase. AID 1645856. Q14694. inhibition, % at 20 µM. 47,000 compounds, 1.1% hits. purified USP10, Ub-rhodamine fluorescence, 60 min
USP17 block – human USP17-like deubiquitinase inhibition; purified USP17, Ub-rhodamine cleavage fluorescence, 3 h; inhibition, % at 50 µM; 47,000 compounds, 6.5% hits; AID 1645855
USP8 block – inhibitors of human USP8 deubiquitinase; P40818; 47,000 compounds, 4.2% hits; inhibition, % at 20 µM; purified USP8, Ub-rhodamine cleavage fluorescence, 30 min
An asterisk follows results filed as active; . = no result given. This is a sample that favours compounds with a hit; in the whole collection about 14% have one here. Cut-off read from the data, not from the text of the source: active = inhibition above about 30%; inactive = the rest.

SMILES | USP28 block | USP30 block | USP10 inh | USP17 block | USP8 block
O=C(c1c(F)cccc1F)N1CCC(c2nc3c(nnn3Cc3ccc(F)cc3)c(=O)[nH]2)CC1 | -0.6 | 3.4 | 7.3 | -6.2 | 5.2
CCN(c1ccccc1)S(=O)(=O)c1cc2[nH]c3c(c2cc1C)C(=O)CC(C)(C)C3 | 5.6 | 18.2 | 3.3 | 32.9* | 7.5
O=c1c2cc(-c3ccccc3)sc2n(Cc2ccc(F)cc2)c(=O)n1-c1ccccc1 | -3.0 | 11.0 | 3.1 | 8.8 | -9.4
COc1ccc(C2CC(=O)C3=C(C2)Nc2ccccc2N(C(=O)c2ccccc2)C3c2ccc(C(C)(C)C)cc2)cc1 (configuration not stated) | 4.5 | -0.2 | 8.8 | -3.0 | 7.1
COc1cccc(S(=O)(=O)N2CCN3C(=O)[C@@H](Cc4ccccc4)N(C)C(=O)[C@@H]3C2)c1 | -0.3 | 20.9 | -1.4 | -0.2 | -1.6
CN1CCN(Cc2cccnc2)C(=O)C12CCN(Cc1ccc[nH]1)CC2 | 54.5* | -13.5 | -7.8 | 46.5* | 40.3*
Cc1ccc(C(=O)c2cn(CC(=O)Nc3ccc(Cl)cc3)c3ccc(F)cc3c2=O)cc1 | -60.5 | -219.3 | 14.9 | -25.7 | 60.4*
N#Cc1ccccc1NC(=O)C#Cc1ccccc1 | -4.0 | 10.4 | 7.4 | 8.0 | -6.2
Cn1cc(-c2noc(Cc3cccc(C(F)(F)F)c3)n2)ccc1=O | 79.1* | 17.5 | -0.6 | 8.9 | 8.7
Cn1c(SCCOc2ccccc2)nnc1-c1ccc2c(c1)OCCCO2 | 4.1 | 7.4 | 1.8 | 3.1 | 3.3
CCOc1ccccc1-c1noc(CCCC(=O)Nc2ccccc2)n1 | -3.9 | -12.3 | -1.6 | -10.4 | -18.0
CCOc1ccccc1-c1noc(CCn2c(=O)[nH]c3ccccc3c2=O)n1 | 11.3 | 35.1* | 3.5 | 9.5 | 20.8
c1cc(CN2CCC[C@H]2c2nc(-c3ccc(-c4cncnc4)nc3)no2)ccn1 | -6.7 | -89.9 | -0.4 | -13.3 | 10.3
CC(=O)N1CCN(S(=O)(=O)c2cccnc2)C(c2ccccc2)C1 (configuration not stated) | 2.6 | 5.6 | 0.3 | 5.0 | 17.1
O=C(Nc1ccccc1F)c1cccc(-c2nc(-c3ccccc3)no2)c1 | -4.8 | -7.8 | 5.5 | -3.5 | 0.3
Cc1ccc(-c2csc(-c3nnn(-c4cccc(Cl)c4)c3N)n2)cc1 | -0.8 | -15.6 | 0.6 | -3.7 | 42.4*
COC1=C2C[C@@H](C)C[C@H](OC)[C@H](O)[C@@H](C)/C=C(\C)[C@H](OC(N)=O)[C@@H](OC)/C=C\C=C(/C)C(=O)NC(=CC1=O)C2=O | 6.3 | -5.4 | -7.3 | -1.7 | -4.1
O=C(NCCOc1ccc(-c2ccc(F)cc2)nn1)c1ccccc1C(F)(F)F | -1.1 | 15.0 | 1.3 | 1.0 | 11.1
CN1C[C@@]23CN(C(=O)c4cnccn4)C[C@@H](C[C@@H]2S1(=O)=O)O3 | 18.4 | 32.4* | 4.7 | 11.4 | 6.3
Cc1cc(-c2cnc(N3CCSCC3)nc2[C@@H]2CCCO2)on1 | -0.2 | 32.6* | 0.2 | 30.0 | -19.1
CC(C)(C)Nc1c(C2CCN(C(=O)CCc3ccno3)CC2)nc2ccccn12 | 5.0 | 9.4 | -1.0 | 6.7 | 1.9
Cc1ccc(C)c(CN2C(=O)COc3ccc(C(=O)c4ccccc4C(=O)O)cc32)c1 | 22.3 | 36.1* | 10.1 | 8.8 | 24.6
Cn1c(CN2CCCCCC2)nc2cc(NC(=O)c3ccccc3)ccc21 | 0.5 | -67.3 | -1.4 | 50.8* | 20.1
COc1ccccc1-c1nc(-c2nnn(Cc3ccc(C)cc3)c2C)no1 | 71.9* | 30.4* | 12.6 | 4.0 | 4.9
COc1ccccc1NC(=O)c1nc(-c2cn(-c3ccc(F)cc3)nn2)no1 | -11.3 | -2.9 | 21.1 | . | 57.1*
SMILES | USP28 block | USP30 block | USP10 inh | USP17 block | USP8 block
Cc1cccc(NS(=O)(=O)c2cc3[nH]c4c(c3cc2C)C(=O)CC(C)(C)C4)c1 | 4.0 | 20.2 | 7.1 | 36.4* | 1.8
Cc1ccc(-c2nonc2NC(=O)Cc2ccccc2)cc1 | 3.6 | 20.7 | 6.5 | 7.0 | 5.1
O=C(Nc1cccc(S(=O)(=O)N2CCCC2)c1)c1ccc2c(=O)n3c(nc2c1)CCCCC3 | 61.6* | 26.8 | 9.0 | 19.7 | 2.2
COc1ccc2[nH]c3c(N4CCN(c5ccccc5F)CC4)ncnc3c2c1 | 6.6 | 10.2 | -0.5 | 41.4* | 16.5
Cc1ccc(C(=O)Nc2c(C(=O)N3CCOCC3)oc3ccccc23)cc1 | 10.5 | 14.0 | 0.1 | 11.9 | 12.5
Cc1cccc(NC(=O)C(Sc2ccc(NC(=O)c3ccccc3C(=O)O)cc2)c2ccccc2)c1 (configuration not stated) | -15.4 | -38.2 | 12.5 | -23.1 | -18.8
CCOc1ccc2c(c1)c(=O)c(C(=O)c1ccc(F)cc1)cn2CC(=O)Nc1ccc(F)cc1 | . | . | 20.3 | 41.3* | 72.1*

Compound activity as filed in PubChem.
